Measured values: PubChem BioAssay AID1619 (SRMLSC, 2009)
Hit rate of the full screen: of about 220,000 compounds, about 830 (0.38%) were called active.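 Rule for the calls: active = compound inhibiting the enzyme by more than half at any dose during confirmatory dose-response retesting; inconclusive = strong single-dose inhibitors picked by rank but not retested; inactive = the rest.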 These entries were drawn from the full list. Potency and affinity values are given separately.

target: Leucine aminopeptidase (Plasmodium falciparum (isolate 3D7)) (UniProt Q8IL11); assay: P. falciparum M17LAP inhibitors, primary screen, biochemical, fluorogenic H-Leu-NHMec substrate, 1536-well (AID 1619); settings: recombinant M17LAP, H-Leu-NHMec fluorogenic kinetic assay; at 30 µM; stronger effect = higher value;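 note: plate controls were full reaction with DMSO carrier for no effect and no enzyme background for full effect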
Sequence (Q8IL11 whole entry, looked up): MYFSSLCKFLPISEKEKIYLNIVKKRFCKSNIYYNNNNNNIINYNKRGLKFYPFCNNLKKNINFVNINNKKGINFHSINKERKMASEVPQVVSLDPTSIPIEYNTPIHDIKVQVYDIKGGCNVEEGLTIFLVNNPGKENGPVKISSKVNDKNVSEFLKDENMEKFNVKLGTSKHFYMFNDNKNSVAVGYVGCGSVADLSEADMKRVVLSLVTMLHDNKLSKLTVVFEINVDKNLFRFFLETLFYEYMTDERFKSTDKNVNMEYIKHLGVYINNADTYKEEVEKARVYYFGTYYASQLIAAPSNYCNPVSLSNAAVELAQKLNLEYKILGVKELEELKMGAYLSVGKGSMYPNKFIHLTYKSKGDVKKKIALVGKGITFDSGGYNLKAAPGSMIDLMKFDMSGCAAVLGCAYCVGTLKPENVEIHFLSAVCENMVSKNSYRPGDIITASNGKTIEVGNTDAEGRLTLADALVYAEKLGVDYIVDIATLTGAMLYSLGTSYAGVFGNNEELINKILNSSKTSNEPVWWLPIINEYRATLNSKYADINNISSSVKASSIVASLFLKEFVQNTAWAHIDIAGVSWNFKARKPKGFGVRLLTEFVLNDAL

inhibition, inactive:
CC(C)CCn1nnnc1C(c1ccc(N(C)C)cc1)N1CCN(C(=O)c2ccco2)CC1 (stereo not drawn) 8.08%
COC(=O)c1cc(NC(=O)C2CC2)cc(C(=O)OC)c1 4.68%
O=C(O)c1ccc(NC(=O)C2CC=CCC2C(=O)O)cc1 (stereo not drawn) 2.25%
O=C(O)C1CC=CCC1C(=O)NNc1ccccc1 (stereo not drawn) 1.11%
O=C(O)C1CC=CCC1C(=O)Nc1cccnc1 (stereo not drawn) 20.5%
CC1=C(C)CC(C(=O)NNC(=O)c2cccc(Cl)c2)C(C(=O)O)C1 (stereo not drawn) 27.5%
COC(=O)c1cc(C)sc1NC(=O)C1CC=CCC1C(=O)O (stereo not drawn) 36.3%
O=C(NNC(=O)C1CC1c1ccccc1)Nc1cccc(Cl)c1 (stereo not drawn) -2.69%
O=C(CCSc1ccccc1)NC1CCCCCC1 2.59%
COc1ccc(C(=O)NCCCCCC(=O)N/N=C/c2ccco2)cc1OC -1.79%
C=CCn1c(-c2ccc(OC)c(OC)c2)n[nH]c1=S 13.8%
COc1ccc(S(=O)(=O)Nc2ccc3c(c2)OCO3)cc1 -4.98%
COc1ccccc1NC(=S)NCCSc1ccc(Cl)cc1 -3.97%
O=C(Nc1nccs1)c1ccc(S(=O)(=O)N2CCOCC2)cc1 7.17%
CCCC1=C(C(=O)OCC)C(c2ccncc2)n2ncnc2N1 (stereo not drawn) 5.84%
CC1=CC(C#N)(C#N)C(C#N)(C#N)C(c2ccccc2)N1 (stereo not drawn) -40.9%
O=C(Nc1cccc([N+](=O)[O-])c1)C1C2CC/C=C\CCC21 (stereo not drawn) 0.68%
O=C(O)C1CCCCC1C(=O)Nc1nccs1 (stereo not drawn) 15.9%
O=C(O)C1CC=CCC1C(=O)NCCc1ccccc1 (stereo not drawn) 42%
O=C(O)C1CCCCC1C(=O)NCCc1cccc(Cl)c1 (stereo not drawn) 75%
O=C(O)C1C2C=CC(C2)C1C(=O)Nc1cccc(F)c1 (stereo not drawn) 23.1%
O=C(O)C1CC=CCC1C(=O)Nc1cccc([N+](=O)[O-])c1 (stereo not drawn) 14.2%
O=C(O)C1CC=CCC1C(=O)Nc1cccc(C(=O)N2CCCCC2)c1 (stereo not drawn) 40.8%
O=C(Nc1nccs1)c1ccc(NC(=O)c2ccco2)cc1 9.18%
O=C(Nc1nc(-c2ccccc2)cs1)C1c2ccccc2Oc2ccccc21 1.51%
Cc1ccc(Cn2c(=O)cc(C(=O)O)c3ccccc32)cc1 -52.6%
CC(C)CC(=O)N1CCN(S(C)(=O)=O)CC1 9.33%
CCCc1cc(C(=O)N2CCN(S(=O)(=O)c3ccc(OC)c(OC)c3)CC2)cs1 -3.16%
